Screening results deposited in PubChem by National Center for Advancing Translational Sciences (NCATS).
MCF10A rereplic: induces DNA re-replication in MCF 10a normal breast cells; MCF 10A DNA re-replication, Hoechst nuclear intensity, 48 h; Potency, µM (doses to about 46.1 µM), without a hit: at the highest dose activity, positive = re-replication, usual class: activators; hit rate 2.9% among 350,000; AID 624296; note: % of control where 0% means no effect; nearly all actives have a fitted effect of over 50% in size
RORg inh: ROR gamma (mouse) transcription inhibition | Drosophila S2 Gal4-RORgamma UAS-luciferase reporter, 20 h | Potency, µM (highest dose often 53.6 µM), for the others: at the highest dose activity change, negative = inhibition, hits mostly inhibitors | hit rate 5.4% among 310,000 | AID 2551; note: % is set by controls: 0 for no effect and ±100 for the full control effect; nearly all actives have a fitted effect of over 60% in size
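Luminescence from a UAS-regulated Photinus luciferase reporter in stably transfected Drosophila Schneider cells is measured; decreased signal marks ROR gamma inhibition. Fusion expression is induced by 700 uM copper sulfate for 20 hr.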
VP16 counter: inhibits Gal4-VP16 luciferase reporter, ROR gamma counter-screen. Potency, µM (top dose mostly 53.6 µM), inactives show top-dose activity, negative = inhibition, actives largely listed as inhibitors. Drosophila S2 Gal4-VP16 UAS-luciferase, luminescence, 20 h. hit rate 3.5% among 310,000;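 note: Gal4-VP16 expression switched on by copper sulfate through the metallothionein promoter; % is set by controls: 0 for no effect and ±100 for the full control effect; nearly all actives have a fitted effect of over 50% in size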
SW480 rereplic: induces DNA re-replication in SW480 colon adenocarcinoma cells; hit rate 1.8% among 340,000; SW480 DNA re-replication, Hoechst DNA content imaging, 48 h; Potency, µM (series often up to 46.1 µM), for inactives: at the top dose re-replication activation, actives largely listed as activators; note: % of control where 0% means no effect; nearly all actives have a fitted effect of over 55% in size
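DNA re-replication was detected as more nuclei of elevated Hoechst intensity after 48 hr exposure to compound (23 nL pinned per well of 250 cells).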
ELG1 repair inh: ELG1-dependent DNA repair inhibition; hit rate 2.3% among 330,000; HEK293T ELG1-luciferase reporter, luminescence, 16 h; DNA damage induced by 5-fluorouridine; Potency, µM (titrated, usually from 46.1 µM), for inactives: at the highest dose activity change, negative = inhibition, hits mostly inhibitors; note: % is set by controls: 0 for no effect and ±100 for the full control effect; nearly all actives have a fitted effect of over 55% in size
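Luminescence from the luciferase reporter, measured 30 min after ONE-Glo reagent at room temperature, was the read-out. Beforehand, 2,000 cells per well were exposed for 16 hr at 37 °C to 5-fluorouridine together with compound or vehicle.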
ELG1-Luc inh: human ELG1 repair inhibition, luciferase-tagged ELG1 confirmation. shares compounds with ELG1 repair inh. HEK293T ELG1-luciferase levels, luminescence; cells co-treated with 5-fluorouridine. Potency, µM (doses to about 46.1 µM), without a hit: at the highest dose activity change, negative = inhibition, usual class: inhibitors. hit rate 68% among 670. AID 624248; note: % is set by controls: 0 for no effect and ±100 for the full control effect; nearly all actives have a fitted effect of over 55% in size
ELG1-Luc MMS: MMS-stimulated human ELG1 repair inhibition, confirmed; shares compounds with ELG1 repair inh; HEK293T luciferase-tagged ELG1 level, MMS stimulated; Potency, µM (titrated, usually from 46.1 µM), without a hit: top-dose activity change, negative = inhibition, usual class: inhibitors; hit rate 53% among 670; note: % is set by controls: 0 for no effect and ±100 for the full control effect; nearly all actives have a fitted effect of over 60% in size
ELG1 5FU viab: confirmation of ELG1 repair inhibitors: viability with 5FU. shares compounds with ELG1 repair inh. cell viability with 5-FU, ELG1-dependent repair. Potency, µM (highest dose often 46.1 µM), for inactives: top-dose activity change, negative = viability loss, hits mostly cytotoxic. 670 tested, under 10 active;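 note: ELG1-luc HEK293T cells cotreated with 5-fluorouridine at 10 µM final; viability measured 16 h after compound addition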
ELG1 MMS cell: confirmation of ELG1 repair inhibitors: viability with MMS | shares compounds with ELG1 repair inh | Potency, µM (series often up to 46.1 µM), for the others: top-dose activity change, negative = viability loss, usual class: cytotoxic | hit rate 33% among 670 | Cell viability with MMS, ELG1-dependent DNA repair;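 note: ELG1-luc HEK293T cells co-treated with 10 µM MMS; viability read 16 h after compound addition; % is set by controls: 0 for no effect and ±100 for the full control effect; nearly all actives have a fitted effect of over 60% in size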
Cell viab unstim: counter-screen for ELG1 repair inhibitors: unstimulated cell viability; shares compounds with ELG1 repair inh; cell viability counter-screen, unstimulated, luminescence; Potency, µM (highest dose often 45.9 µM), for the others: at the highest dose activity change, negative = loss of viability, actives largely listed as cytotoxic; hit rate 8% among 900; AID 624252;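 note: compound exposure lasted 16 hours before reading; % is set by controls: 0 for no effect and ±100 for the full control effect; nearly all actives have a fitted effect of over 55% in size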
Numbers without * were called inactive; [ ] = dose if it differs, or a comment. Most compounds without a hit are left out; they make up all but 10% or so of the library. Calls come from the whole dose curve; as a rule, active = well fitted curve in the direction sought with a large enough effect; inconclusive = small, poorly fitted or top-dose-only effect, or another doubt; inactive = no such curve, though single readings can be large; an effect the other way counts as inactive or inconclusive. Potency is the fitted concentration of half-maximal effect.

How did Cc1cccc2cc(/C=N/NC(=O)c3ccncc3)c(Cl)nc12 do in these assays?
MCF10A rereplic: -0.7%; RORg inh: -3.6%; VP16 counter: 0.3%; SW480 rereplic: -32.4%; ELG1 repair inh: -10.6%

How did CC(C)=NO[C@@H](C)CN1CCCCc2nc(C)c(C)cc21 do in these assays?
RORg inh: -10.5%[10 µM]; VP16 counter: 2.0%[10 µM]

What do the screens show for `Cc1cccc(-c2noc(CCC(=O)N3CCN(c4cc(C)ccc4C)CC3)n2)c1`?
MCF10A rereplic: inconclusive; SW480 rereplic: 3.0%; ELG1 repair inh: inconclusive; Cell viab unstim: 0.4%

What do the screens show for `Cc1ccc(S(=O)(=O)NCc2ccc(C(=O)N3CCN(c4ccc([N+](=O)[O-])cc4)CC3)cc2)cc1`?
MCF10A rereplic: 4.8%; RORg inh: inconclusive; VP16 counter: -15.5%; SW480 rereplic: -5.0%; ELG1 repair inh: 2.31µM*; ELG1-Luc inh: 7.91µM*; ELG1-Luc MMS: 1.58µM*; ELG1 5FU viab: -8.5%; ELG1 MMS cell: 1.77µM*; Cell viab unstim: inconclusive

How did COc1ccc(-c2cc(C(=O)Nc3ccc(S(=O)(=O)Nc4ncccn4)cc3)c3ccccc3n2)cc1 do in these assays?
MCF10A rereplic: -30.9%; RORg inh: 37.9%; VP16 counter: -5.0%; SW480 rereplic: -3.0%; ELG1 repair inh: inconclusive

What do the screens show for `COC(=O)[C@]1(Cc2ccccc2)N[C@H](c2ccc(-c3cccc(Cl)c3)cc2)[C@@H]2C(=O)N(C)C(=O)[C@@H]21`?
MCF10A rereplic: -4.5%; SW480 rereplic: -0.7%; ELG1 repair inh: -2.4%

What do the screens show for `CN(c1ncnc(N)c1[N+](=O)[O-])C1CCCCC1`?
MCF10A rereplic: -2.6%; RORg inh: -39.0%; VP16 counter: -16.3%; SW480 rereplic: 5.3%; ELG1 repair inh: 1.83µM*; ELG1-Luc inh: 3.15µM*; ELG1-Luc MMS: 12.5µM*; ELG1 5FU viab: -8.4%; ELG1 MMS cell: -5.0%; Cell viab unstim: inconclusive
